Source: PubChem BioAssay AID1159580 (chemical genetic matrix, 2015)
Several values for one entry are separate records, joined by “and”; a condition that tells them apart may be missing. Identical values can stand only once. The whole screen tested about 5,500 compounds, of which about 2,000 (36%) were called active. Another 18% or so got no clear call; they are omitted. Rule as the data show it: active = normalized growth mostly below about 0.91 (no sharp cut-off); inconclusive = no clear call, values can overlap the other calls; inactive = mostly above about 0.92. Some of the results follow.

Assay: chemical genetic growth profiling, strain panel (AID 1159580);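 also: tested at 20 µM; growth read once vehicle control cultures reached saturation at 30 °C; 1 = growth at the plate median or of vehicle wells; lower values mean less growth of the strain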
Details: S. cerevisiae deletion strains, growth OD

Measured: normalized growth

NCCCN
inactive: locus YAL021C, strain ccr4, hits give low values 1.02 | locus YAL026C, strain drs2, hits give low values 0.984 | locus YAL030W, strain snc1, hits give low values 0.989 | locus YBL061C, strain skt5, hits give low values 0.989 | locus YBR009C, strain hhf1, hits give low values 0.988 | locus YBR021W, strain FUR4, hits give low values 0.996 | locus YBR023C, strain chs3, hits give low values 0.982 | locus YBR171W, strain sec66, hits give low values 0.957 | locus YBR229C, strain ROT2, hits give low values 0.99 | locus YBR231C, strain swc5, hits give low values 0.984 | locus YBR279W, strain paf1, hits give low values 1 | locus YCL011C, strain gbp2, hits give low values 0.973 | locus YCL016C, strain dcc1, hits give low values 1 | locus YCL029C, strain bik1, hits give low values 0.984 | locus YCL061C, strain MRC1, hits give low values 1.01 | locus YCL069W, strain vba3, hits give low values 0.973 | locus YCR088W, strain abp1, hits give low values 0.982 | locus YDL005C, strain med2, hits give low values 0.977 | locus YDL035C, strain GPR1, hits give low values 1.03 | locus YDL040C, strain nat1, hits give low values 0.986 | locus YDL074C, strain BRE1, hits give low values 1.01 | locus YDL101C, strain DUN1, hits give low values 0.994 | locus YDL185W, strain tfp1, hits give low values 0.983 | locus YDL192W, strain arf1, hits give low values 0.998 | locus YDR001C, strain nth1, hits give low values 0.99 | locus YDR069C, strain doa4, hits give low values 0.987 | locus YDR101C, strain arx1, hits give low values 0.976 | locus YDR137W, strain rgp1, hits give low values 1.02 | locus YDR159W, strain sac3, hits give low values 0.961 | locus YDR162C, strain NBP2, hits give low values 1.01 | locus YDR195W, strain ref2 0.981 | locus YDR297W, strain sur2, hits give low values 0.996 | locus YDR318W, strain mcm21, hits give low values 1.01 | locus YDR334W, strain swr1, hits give low values 0.962 | locus YDR335W, strain msn5, hits give low values 0.987 | locus YDR388W, hits give low values 0.993 | locus YDR392W, strain spt3, hits give low values 0.964 | locus YDR502C, strain sam2, hits give low values 0.997 | locus YEL003W, strain gim4, hits give low values 0.976 | locus YEL037C, strain rad23, hits give low values 0.98 | locus YEL061C, strain CIN8 (second series), hits give low values 0.965 | locus YEL061C, strain CIN8, hits give low values 0.997 | locus YER015W, strain faa2, hits give low values 0.992 | locus YER016W, strain bim1, hits give low values 0.989 | locus YER110C, hits give low values 0.979 | locus YER111C, strain swi4, hits give low values 0.964 | locus YER155C, strain BEM2 (second series), hits give low values 0.966 | locus YER155C, strain BEM2, hits give low values 0.982 | locus YER167W, strain BCK2, hits give low values 0.989 | locus YFR010W, strain ubp6, hits give low values 0.958 | locus YGL078C, strain dbp3, hits give low values 0.999 | locus YGL086W, strain mad1, hits give low values 0.983 | locus YGL167C, strain pmr1, hits give low values 0.983 | locus YGL173C, strain kem1, hits give low values 0.972 | locus YGL227W, strain vid30, hits give low values 0.986 | locus YGL240W, strain doc1, hits give low values 0.979 | locus YGL248W, strain PDE1, hits give low values 1.01 | locus YGL253W, strain hxk2, hits give low values 0.968 | locus YGR078C, strain PAC10, hits give low values 1 | locus YGR135W, strain pre9, hits give low values 1.01 | locus YGR252W, strain gcn5, hits give low values 1.08 | locus YHR013C, strain ard1, hits give low values 0.972 | locus YHR027C, strain rpn1, hits give low values 1.01 | locus YHR030C, strain SLT2, hits give low values 0.997 and 0.973 | locus YHR079C, strain IRE1 (second series), hits give low values 0.994 | locus YHR079C, strain IRE1, hits give low values 0.976 | locus YHR094C, strain hxt1, hits give low values 0.979 | locus YHR129C, strain ARP1, hits give low values 1 | locus YHR142W, strain chs7, hits give low values 0.976 | locus YHR200W, strain rpn10, hits give low values 0.993 | locus YIL066C, strain RNR3, hits give low values 0.995 | locus YIL073C, strain SPO22, hits give low values 1.06 | locus YIL125W, strain kgd1, hits give low values 0.991 | locus YIR030C, strain dcg1, hits give low values 0.992 | locus YJL092W, strain hpr5, hits give low values 0.969 | locus YJL095W, strain BCK1 (second series), hits give low values 0.984 | locus YJL095W, strain BCK1, hits give low values 1.05 and 1.04 | locus YJL115W, strain asf1, hits give low values 0.956 | locus YJL129C, strain trk1, hits give low values 0.995 | locus YJL134W, strain LCB3, hits give low values 1 | locus YJL154C, strain vps35, hits give low values 0.981 | locus YJL164C, strain tpk1, hits give low values 1.01 | locus YJL166W, strain qcr8, hits give low values 0.989 | locus YJL168C, strain set2, hits give low values 0.983 | locus YJL187C, strain SWE1 (second series), hits give low values 1.01 | locus YJL187C, strain SWE1, hits give low values 1 | locus YJR043C, strain POL32, hits give low values 1.03
